Screening data from PubChem.
Rows were chosen to be rich in hits. Some 22% of all compounds tested hit in one or more screens of this group.
CYP2C9 act: increases human cytochrome P450 2C9 activity. activation factor at 5 µM. 1.4% of 96,000 active. recombinant CYP2C9, luciferin-H conversion, luminescence; hits give high values; factor 1 = untreated enzyme, 0 = blocked. P11712. AID 1024;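 active means activation factor of 2 or more for CYP2C9 at a 5 µM dose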
Target sequence (P11712 whole entry, looked up): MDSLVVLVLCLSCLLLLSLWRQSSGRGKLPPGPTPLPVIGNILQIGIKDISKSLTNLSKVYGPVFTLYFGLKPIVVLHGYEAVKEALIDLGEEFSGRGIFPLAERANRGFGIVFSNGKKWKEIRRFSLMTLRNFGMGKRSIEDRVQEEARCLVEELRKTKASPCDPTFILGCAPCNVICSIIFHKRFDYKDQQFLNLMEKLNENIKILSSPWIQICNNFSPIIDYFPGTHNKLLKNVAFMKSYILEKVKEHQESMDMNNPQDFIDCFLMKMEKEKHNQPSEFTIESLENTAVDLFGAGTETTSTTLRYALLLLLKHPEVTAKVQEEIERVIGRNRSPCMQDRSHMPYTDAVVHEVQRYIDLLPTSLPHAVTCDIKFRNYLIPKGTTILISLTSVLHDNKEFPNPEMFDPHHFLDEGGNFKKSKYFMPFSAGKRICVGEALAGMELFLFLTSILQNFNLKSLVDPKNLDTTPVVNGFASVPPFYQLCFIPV
CYP2C9 inhib: human CYP2C9 inhibition; inhibition, % at 5 µM; P11712; CYP2C9 Supersomes, luciferin-H conversion, luminescence; 20% of 96,000 active; AID 777;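 active means blocking of liver enzyme CYP2C9 beyond about 50% at 5 µM, limit read from the data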
CYP2C19 activ: increases human CYP2C19 enzyme activity; P33261; recombinant CYP2C19, luciferin-H EGE luminescence; hits give high values; 0 = fully inhibited enzyme, 1 = untreated enzyme; activation factor at 5 µM; 96,000 tested, under 10 active;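 active means activation factor of at least 2 at 5 µM in the primary screen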
Measles CPE: protection of cells from measles virus | Measles virus-infected cells, CPE protection, absorbance | protection (pct of control), % at 4 µM | 1.5% of 140,000 active | AID 841; in the data active means protection mostly above about 24%, no sharp cut-off; inactive means mostly below about 26%
CYP2C19 inhib: human CYP2C19 inhibition. P33261. CYP2C19 Supersomes, luciferin-H EGE luminescence, 30 min. inhibition, % at 5 µM. 21% of 96,000 active;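 active means CYP2C19 inhibition above a set limit at 5 µM in the primary screen, cut at about 50% in these data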
Hits are given with their value.

What do the screens show for `COC(=O)c1nn(-c2ccc3c(c2)CCN3C(C)=O)cc1O`?
CYP2C9 act: inactive; CYP2C9 inhib: inactive; CYP2C19 activ: inactive; Measles CPE: inactive; CYP2C19 inhib: 67.5

Results for CCC(C)NC(=O)CO/N=C/c1ccc(C(=O)OC)cc1 (centres undefined) ?
CYP2C9 act: inactive; CYP2C9 inhib: 68.7; CYP2C19 activ: inactive; Measles CPE: inactive; CYP2C19 inhib: inactive

How did CCOC(=O)/C(C#N)=C/c1ccc(-c2ccsc2C(=O)OC)o1 do in these assays?
CYP2C9 act: inactive; CYP2C9 inhib: inactive; CYP2C19 activ: inactive; Measles CPE: inactive; CYP2C19 inhib: inactive

Results for Cc1cc(NC(=O)CCC(=O)N(c2ccccc2)C2(C(=O)NC3CCCCC3)CCCC2)no1 ?
CYP2C9 act: inactive; CYP2C9 inhib: inactive; CYP2C19 activ: inactive; Measles CPE: inactive; CYP2C19 inhib: inactive

How did Cc1ccsc1C(=O)Nc1cc(C(C)(C)C)nn1-c1ccccc1 do in these assays?
CYP2C9 act: inactive; CYP2C9 inhib: inactive; CYP2C19 activ: inactive; Measles CPE: inactive; CYP2C19 inhib: inactive

How did CCOC(=O)N1CCN(C2CC(=O)N(c3ccc(Oc4ccccc4)cc3)C2=O)CC1 (centres undefined) do in these assays?
CYP2C9 act: inactive; CYP2C9 inhib: inactive; CYP2C19 activ: inactive; Measles CPE: inactive; CYP2C19 inhib: inactive

Results for CCOC(=O)C(C)n1ncn2cccc2c1=O (centres undefined) ?
CYP2C9 act: inactive; CYP2C9 inhib: inactive; CYP2C19 activ: inactive; Measles CPE: inactive; CYP2C19 inhib: inactive

What do the screens show for `O=[N+]([O-])c1cc(C(F)(F)F)ccc1-n1nnc2ccccc21`?
Measles CPE: inactive

How did CCCCNC(=O)c1ccc(CS(=O)(=O)c2cccc(C(F)(F)F)c2)o1 do in these assays?
CYP2C9 act: inactive; CYP2C9 inhib: inactive; CYP2C19 activ: inactive; CYP2C19 inhib: 70.9

How did CC1CCCN(C(=O)Cn2c(-c3nonc3N)nc3ccccc32)C1 (centres undefined) do in these assays?
CYP2C9 act: inactive; CYP2C9 inhib: inactive; CYP2C19 activ: inactive; Measles CPE: inactive; CYP2C19 inhib: inactive

Results for Oc1ccccc1CNn1cnnc1 ?
CYP2C9 act: inactive; CYP2C9 inhib: inactive; CYP2C19 activ: inactive; Measles CPE: inactive; CYP2C19 inhib: inactive

Results for CCOC(=O)NC(NCc1ccccc1)(C(F)(F)F)C(F)(F)F ?
Measles CPE: 43.7

What do the screens show for `Cn1c(SCC(=O)N2c3ccccc3Sc3ccc(Cl)cc32)nnc1-c1ccco1`?
Measles CPE: inactive

What do the screens show for `S=c1[nH]nc(-c2ccco2)n1C1CCCCC1`?
Measles CPE: inactive

How did O=C(NNS(=O)(=O)c1ccccc1[N+](=O)[O-])c1cccc(Cl)c1 do in these assays?
Measles CPE: inactive

How did CCOC(=O)N1CCC2(CC1)C(C#N)=C(N)Oc1n[nH]c(CSc3ccc(C)cc3)c12 do in these assays?
CYP2C9 act: inactive; CYP2C9 inhib: 70; CYP2C19 activ: inactive; Measles CPE: inactive; CYP2C19 inhib: inactive

Results for O=C(NC1CCCCC1)c1ccc(CNc2ccccc2)o1 ?
CYP2C9 act: inactive; CYP2C9 inhib: 58; CYP2C19 activ: inactive; Measles CPE: 36; CYP2C19 inhib: 62

How did CN(C)S(=O)(=O)N(CC(=O)NCc1ccccc1)c1ccccc1 do in these assays?
CYP2C9 act: inactive; CYP2C9 inhib: inactive; CYP2C19 activ: inactive; Measles CPE: inactive; CYP2C19 inhib: 67

Results for CC(=O)c1sc(N)c(C(=O)OC(C)C)c1C ?
CYP2C9 act: inactive; CYP2C9 inhib: inactive; CYP2C19 activ: inactive; Measles CPE: inactive; CYP2C19 inhib: 80

What do the screens show for `Cc1cc(Nc2ccccc2)n(CCOC(=O)COc2ccccc2)n1`?
CYP2C9 act: inactive; CYP2C9 inhib: inactive; CYP2C19 activ: inactive; Measles CPE: inactive; CYP2C19 inhib: inactive

What do the screens show for `CCC(C)[C@H](NC(=O)NCc1ccc(Cl)cc1)C(=O)OC` (some centres undefined)?
CYP2C9 act: inactive; CYP2C9 inhib: inactive; CYP2C19 activ: inactive; Measles CPE: inactive; CYP2C19 inhib: 52

What do the screens show for `CC(=O)Nc1cc(C(=O)N2CCCC2)ccc1Sc1ccc(C)cc1`?
CYP2C9 act: inactive; CYP2C9 inhib: inactive; CYP2C19 activ: inactive; Measles CPE: inactive; CYP2C19 inhib: 64.8
